A selection: hits, their analogues and other compounds. The true share with any hit is near 3.4%.
PLK1 PBD block: inhibitors of human PLK1 polo-box domain binding; Potency, µM, inactives show max response, negative = inhibition, usual class: inhibitors; P53350; Plk1 PBD binding of FITC phosphopeptide, fluorescence polarization; 360,000 compounds, 2.8% hits; note: series mostly up to about 57 µM; % is set by controls: 0 for no effect and ±100 for the full control effect; nearly all actives have a fitted effect of over 65% in size
PKM2 act: increases activity of human pyruvate kinase M2. purified PKM2, Kinase-Glo ATP luminescence, activation; response scale: 0% is enzyme alone, no compound. Potency, µM (top dose mostly 57.5 µM), for inactives: at the highest dose activation, actives largely listed as activators. 260,000 compounds, 0.34% hits; note: % is set by controls: 0 for no effect and ±100 for the full control effect; nearly all actives have a fitted effect of over 55% in size
Target sequence (P14618 whole entry, looked up): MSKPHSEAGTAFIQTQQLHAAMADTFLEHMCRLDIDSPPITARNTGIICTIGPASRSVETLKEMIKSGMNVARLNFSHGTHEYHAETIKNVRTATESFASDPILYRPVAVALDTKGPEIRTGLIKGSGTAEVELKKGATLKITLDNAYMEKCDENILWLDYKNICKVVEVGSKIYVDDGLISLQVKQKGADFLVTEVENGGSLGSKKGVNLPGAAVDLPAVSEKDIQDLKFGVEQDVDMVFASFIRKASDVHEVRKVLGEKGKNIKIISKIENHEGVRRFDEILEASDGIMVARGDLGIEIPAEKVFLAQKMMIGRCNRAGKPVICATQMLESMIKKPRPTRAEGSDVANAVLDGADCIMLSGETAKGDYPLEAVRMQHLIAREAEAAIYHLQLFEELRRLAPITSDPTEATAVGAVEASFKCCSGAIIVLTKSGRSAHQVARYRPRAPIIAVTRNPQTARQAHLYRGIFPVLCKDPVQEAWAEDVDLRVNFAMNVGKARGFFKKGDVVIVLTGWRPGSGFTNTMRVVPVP
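Purified hPK-M2 (>95% pure) converted ADP (0.1 mM final) to ATP with 0.5 mM PEP in 50 mM imidazole pH7.2, KCl, MgCl2, Tween 20, BSA; 1 h at room temperature. ATP detected by Kinase-Glo luminescence.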
GLS inh: glutaminase GLS (human) inhibition; GLS enzymatic activity, qHTS titration; O94925; 410,000 compounds, 0.21% hits; Potency, µM (highest dose often 45.5 µM), inactives show at the highest dose activity change, negative = inhibition, most hits filed as inhibitors; note: % is set by controls: 0 for no effect and ±100 for the full control effect
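hKGA in 45 mM KH2PO4 pH 8.2, 0.02% Tween-20 with pin-transferred compounds; 1 mM L-glutamine (stock) plus glutamate oxidase/HRP/Amplex Red coupling added. Fluorescence read initially and after 30 min at RT.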
Mito fusion yeast: mitochondrial division inhibition or fusion activation. S. cerevisiae fusion-defective mutant growth rescue, CellTiterGlo 48 h. Potency, µM (highest dose often 46.1 µM), for inactives: at the highest dose growth rescue (activation), most hits filed as activators. 320,000 compounds, 0.23% hits. AID 485298; note: % of control where 0% means no effect; nearly all actives have a fitted effect of over 45% in size
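Read-out: ATP-based luminescence (CellTiterGlo, 10 min ambient) reporting growth of fusion-defective ts yeast after 48 hours at 37C on glycerol/ethanol YPEG medium in the presence of compound.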
VDR inh: blocks the human vitamin D receptor. AID 504847. Potency, µM, without a hit: max response, negative = inhibition, usual class: inhibitors. VDR-SRC2-3 peptide fluorescence polarization, 2 h. P11473. 400,000 compounds, 0.93% hits; note: % is set by controls: 0 for no effect and ±100 for the full control effect
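Reagent solutions, kept cold and dark, are dispensed first; compounds are then pinned in at 23 nl, plates briefly spun, and incubated 2 h at ambient temperature. Inhibition of VDR–SRC2-3 peptide binding is read by fluorescence polarization.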
GCN5L2 inh: inhibitors of human GCN5L2 histone acetyltransferase; Q92830; Potency, µM (top dose mostly 58.9 µM), without a hit: top-dose activity change, negative = inhibition, most hits filed as inhibitors; AID 504327; GCN5L2 HAT assay, ThioGlo1 CoA-SH fluorescence; 390,000 compounds, 0.21% hits; note: % is set by controls: 0 for no effect and ±100 for the full control effect
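ThioGlo1-coupled HAT assay: 20nM GCN5L2, 70uM acetyl-CoA, 75uM H3(1-25) peptide, pH 7.5. Fluorescence read at 340/540nm at start and after 20 min at room temperature.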
Active calls of the source: *; u = inconclusive; x = not tested or not shown; [ ] = another dose, or the depositor's remark. Calls come from the whole dose curve; as a rule, active = well fitted curve in the direction sought with a large enough effect; inconclusive = small, poorly fitted or top-dose-only effect, or another doubt; inactive = no such curve, though single readings can be large; an effect the other way counts as inactive or inconclusive. Potency is the fitted concentration of half-maximal effect.

SMILES	PLK1 PBD block	PKM2 act	GLS inh	Mito fusion yeast	VDR inh	GCN5L2 inh
O=C(C1CCCN(c2ncnc3c2nc2n3CCCCC2)C1)N1CCN(c2ccccc2)CC1 (stereo not drawn)	-4.6%	x	2.4%	2.3%	2.2%	-19.2%
O=C(CSc1nnc(-c2ccccc2)c(-c2ccccc2)n1)NCCc1ccccc1	x	x	4.0%	x	6.5%	-6.3%
CCCCCSc1nc2c(cnn2-c2ccc(F)cc2)c(=O)[nH]1	26.7µM*	x	7.0%	-1.1%	-21.6%	-0.5%
CO[C@H]1[C@H](O[C@H]2O[C@@H](C)[C@@H](O[C@@H]3C[C@](C)(O)[C@H](O)[C@H](C)O3)[C@@H](N(C)C)[C@@H]2O)[C@@H](CC=O)C[C@@H](C)[C@@H](O[C@H]2CC[C@H](N(C)C)[C@H](C)O2)/C=C\C=C/C[C@@H](C)OC(=O)C[C@H]1O	x	x	9.7%[20 µM]	x	14.7%	9.9%[21.4 µM]
CCOC(=O)c1sc(NC(=O)C2=COCCO2)c(C#N)c1C	26.7µM*	x	19.6%	u	u	-8.1%
COc1ccc(OCC(=O)NC(=S)NNC(=O)COc2ccc(Br)cc2Cl)cc1	23.8µM*	-6.0%	-21.3%	2.2%	u	-0.7%
CC1=CC2=NC(=O)/C(=C\c3cccn3CCOc3ccccc3C)C(=N)N2O1	26.7µM*	1.8%	12.0%	-11.5%	-10.2%	-15.1%
CCOC(=O)C(C)Sc1nc(N2CCOCC2)c2c(c1C#N)CC(C)(C)OC2 (stereo not drawn)	-5.9%	x	11.4%	x	6.9%	x
CC(C)Cn1c(=O)c2ccccc2n2c(CCC(=O)NC(C)c3ccccc3)nnc12 (stereo not drawn)	x	x	4.6%	x	3.4%	-10.2%
CN1CCN(Cc2nc3ccccc3c(=O)n2Cc2nc(-c3cccc([N+](=O)[O-])c3)cs2)CC1	26.7µM*	-21.7%	-3.2%	-7.3%	-9.6%	-8.3%
CCOC(=O)C1=CN(CC)S(=O)(=O)NC1c1cccc(OC)c1 (stereo not drawn)	-7.9%	x	-3.0%	x	8.8%	0.8%
Oc1c(Br)cc(/C=N/n2c(-c3ccccc3)n[nH]c2=S)cc1Br	u	-11.2%	-47.7%	-0.8%	u	u
CCOC(=O)c1c(C)n(C)c2cc([N+](=O)[O-])c(O)c([N+](=O)[O-])c12	21.2µM*	6.4%	8.3%	5.3%	-13.5%	-14.9%
CCOC(=O)c1ccc(NC(=O)c2c(NC(C)=O)sc3c2CCC(C)C3)cc1 (stereo not drawn)	x	x	-8.3%	x	-5.4%	-4.4%
NCC1CCC(C(=O)O)CC1 (stereo not drawn)	x	x	2.0%[20 µM]	x	0.1%	-8.1%[21.4 µM]
O=C(O)c1ccc(-c2ccccc2C(F)(F)F)o1	4.0%	3.3%	-2.2%	-0.6%	15.4%	-14.4%
CCN(CC)S(=O)(=O)c1cccc(C(=O)NCC2CCCCC2)c1	23.8µM*	x	u	0.7%	u	-2.3%
COc1ccccc1NS(=O)(=O)c1cccc(NC(=O)NCCCl)c1	26.7µM*	4.4%	-9.4%	7.0%	u	-2.6%
Cc1cnc(CNc2nc(-c3ccc(N(C)C)cc3)nc3ccccc23)cn1	x	x	x	x	-18.9%	-11.9%
O=C(Cn1nnc(-c2ccccc2Cl)n1)N1CCN(S(=O)(=O)c2ccc(Cl)cc2)CC1	-5.6%	7.94µM*	16.6%	2.9%	4.2%	-10.3%
CSc1nc(N)nc(SCC(=O)Nc2cccc(F)c2)c1C#N	-8.4%	1.41µM*	-3.8%	7.2%	-10.1%	-0.2%
FC(F)(F)c1cnc(-c2cnc3c(-c4ccc(Cl)cc4)cnn3c2)c(Cl)c1	-9.6%	-9.0%	5.3%	-3.4%	-16.3%	-2.1%
COc1ccc(C(=O)Nc2ccc(S(=O)(=O)NC(C)=O)cc2)cc1[N+](=O)[O-]	-9.3%	-1.0%	3.2%	7.7%	-16.5%	-11.3%
CCOC(=O)[C@@H](N)CS	x	x	-12.6%	x	39.8µM*	49.4%
N#Cc1ccc(NC(=O)Cn2c3[n+](c4ccc(C(F)(F)F)cc42)CCCCC3)cc1	23.8µM*	13.4%	0.0%	1.4%	-10.0%	0.4%
SMILES	PLK1 PBD block	PKM2 act	GLS inh	Mito fusion yeast	VDR inh	GCN5L2 inh
Clc1ccc(-c2cc3ccccc3nc2N2CCCC2)cc1	-8.8%	4.0%	-13.6%	27.1%	4.4%	-6.7%
CCCOC(=O)c1ccc(NC(=O)c2ccc(Br)o2)cc1	-6.5%	1.6%	5.2%	22.4µM*	12.5%	-3.8%
N#Cc1c2c(c(-c3ccccc3Cl)[nH]c1=S)CCCC2	16.8µM*	0.4%	u	3.9%	3.1%	-1.8%
Cc1ccc2nc(Cl)c3nnnn3c2c1	15µM*	1.4%	-10.3%	13.0%	u	-0.8%
Cc1csc2nc(COc3cccc(NC(=O)c4ccccc4F)c3)cc(=O)n12	x	x	-4.8%	x	-5.2%	-7.0%
COc1ccc(S(=O)(=O)/N=C2\C=C(Nc3ccc(O)cc3)C(=O)c3ccccc32)cc1	-7.1%	-28.4%	8.91µM*	-37.5%	-6.1%	-12.6%
NS(=O)(=O)c1ccc(-c2ccc(/C=C3\NC(=S)NC3=O)o2)cc1	u	6.5%	-7.6%	2.4%	79.4µM*	-2.7%
S=C(Nc1ccc(Br)cc1Cl)Nn1cnnc1	9.47µM*	-17.5%	5.4%	12.9%	u	2.7%
N[C@@H](Cc1ccc(O)c(O)c1)C(=O)O	-7.7%	x	u	0.3%	-3.8%	-6.5%
N#CCCN(C(=O)c1ccc2c(=O)n3c(nc2c1)CCCCC3)c1ccccc1	23.8µM*	x	12.9%	0.6%	-8.4%	-4.7%
O=C(OCc1ccccc1)N1CCC2CC1c1cc(NCCc3ccccc3)ccc12 (stereo not drawn)	2.1%	x	2.5%	x	-6.0%	x
CC(C)(C)c1nnc(NC(=O)c2ccc3c(c2)OCO3)s1	5.97µM*	-23.6%	48.5%	6.2%	79.4µM*	u

Assay outcomes (PubChem)
